Experimental findings from PubChem BioAssay (EPA / NIEHS) are described below.

Inconclusive results are not listed. More than one record can exist for a structure, and the calls need not agree. The source made the active and inactive calls. The calls were made as follows: active = hit-call score of the fitted dose curve at least 0.9, where 1 is the maximum; inconclusive = response in the unintended direction; inactive = score below 0.9.

Chain of rat Androgen Receptor (AR), Ar (gene 24208) (P15207 whole entry, looked up): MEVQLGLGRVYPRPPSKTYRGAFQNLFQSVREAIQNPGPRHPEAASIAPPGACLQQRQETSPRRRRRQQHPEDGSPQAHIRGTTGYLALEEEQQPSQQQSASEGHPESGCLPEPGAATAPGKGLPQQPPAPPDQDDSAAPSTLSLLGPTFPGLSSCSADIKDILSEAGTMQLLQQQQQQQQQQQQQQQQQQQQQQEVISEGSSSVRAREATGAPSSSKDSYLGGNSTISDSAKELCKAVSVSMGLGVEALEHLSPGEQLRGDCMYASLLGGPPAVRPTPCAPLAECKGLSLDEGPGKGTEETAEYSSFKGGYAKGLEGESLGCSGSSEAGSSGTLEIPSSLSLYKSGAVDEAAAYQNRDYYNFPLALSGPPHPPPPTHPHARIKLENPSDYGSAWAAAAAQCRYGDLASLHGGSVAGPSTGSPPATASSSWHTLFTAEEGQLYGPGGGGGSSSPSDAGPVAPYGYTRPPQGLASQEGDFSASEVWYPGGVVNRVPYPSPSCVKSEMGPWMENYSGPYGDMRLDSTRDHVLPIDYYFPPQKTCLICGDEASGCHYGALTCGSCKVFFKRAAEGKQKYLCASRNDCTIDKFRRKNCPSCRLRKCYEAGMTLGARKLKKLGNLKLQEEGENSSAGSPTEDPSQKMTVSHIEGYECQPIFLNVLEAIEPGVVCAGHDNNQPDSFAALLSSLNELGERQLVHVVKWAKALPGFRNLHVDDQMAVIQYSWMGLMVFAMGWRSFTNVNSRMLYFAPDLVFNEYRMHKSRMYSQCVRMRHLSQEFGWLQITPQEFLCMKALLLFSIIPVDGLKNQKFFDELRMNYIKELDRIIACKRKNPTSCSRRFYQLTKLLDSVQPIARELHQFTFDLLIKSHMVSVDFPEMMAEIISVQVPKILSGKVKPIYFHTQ
Chain of Nuclear receptor subfamily 1 group I member 2 (Homo sapiens) (O75469 whole entry, looked up): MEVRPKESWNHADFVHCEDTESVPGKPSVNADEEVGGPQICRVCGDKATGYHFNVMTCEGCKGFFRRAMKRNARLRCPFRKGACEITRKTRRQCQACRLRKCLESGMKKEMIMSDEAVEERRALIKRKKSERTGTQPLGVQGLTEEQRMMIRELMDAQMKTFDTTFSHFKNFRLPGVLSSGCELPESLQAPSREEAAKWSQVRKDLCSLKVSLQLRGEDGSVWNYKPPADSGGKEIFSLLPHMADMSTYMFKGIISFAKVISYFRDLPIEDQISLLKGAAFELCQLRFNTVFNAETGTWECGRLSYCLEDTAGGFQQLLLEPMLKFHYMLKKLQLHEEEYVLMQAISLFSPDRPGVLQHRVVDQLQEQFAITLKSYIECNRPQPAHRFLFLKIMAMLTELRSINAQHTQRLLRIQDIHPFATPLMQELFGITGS
Chain of human Thyroid Receptor Alpha (TRa), THRA (gene 7067) (P10827 whole entry, looked up): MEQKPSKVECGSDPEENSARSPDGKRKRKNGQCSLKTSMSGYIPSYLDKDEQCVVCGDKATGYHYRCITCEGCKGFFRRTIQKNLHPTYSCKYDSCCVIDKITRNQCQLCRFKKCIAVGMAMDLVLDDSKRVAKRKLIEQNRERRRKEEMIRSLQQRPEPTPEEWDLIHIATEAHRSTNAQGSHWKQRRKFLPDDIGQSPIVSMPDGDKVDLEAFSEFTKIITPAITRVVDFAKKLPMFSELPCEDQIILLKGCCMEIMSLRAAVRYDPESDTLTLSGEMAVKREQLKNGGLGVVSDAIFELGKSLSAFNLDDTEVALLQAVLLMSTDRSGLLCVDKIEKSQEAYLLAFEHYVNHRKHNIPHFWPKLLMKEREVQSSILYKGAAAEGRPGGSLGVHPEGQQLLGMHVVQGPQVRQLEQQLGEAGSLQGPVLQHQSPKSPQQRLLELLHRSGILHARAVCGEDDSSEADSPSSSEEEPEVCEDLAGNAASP

One assay addresses human Thyroid Receptor Alpha (TRa), THRA (gene 7067) (UniProt P10827). Nature of the assay: NVS_NR_hTRa_Antagonist: NovaScreen (NVS) Nuclear Receptor Binding Assay for human Thyroid Receptor Alpha Antagonism (TRa) (AID 2283362). How it is done: NVS_NR_hTRa_Antagonist is a biochemical, single-readout assay that uses extracted gene-proteins in a cell-free assay. Measurements were taken 1 hour after chemical dosing in a 384-well plate.NVS_NR_hTRa_Antagonist is one of one assay component(s) measured or calculated from the NVS_NR_hTRa_Antagonist assay. It is designed to make measurements of enzyme-linked immunosorbent assay, a form of binding reporter, as detected with chemiluminescence signals by AlphaLISA immunoassay technology.Data from the assay component NVS_NR_hTRa_Antagonist was analyzed into 1 assay endpoint. This assay endpoint, NVS_NR_hTRa_Antagonist, was analyzed in the positive analysis fitting direction relative to DMSO as the negative control and baseline of activity. Using a type of binding reporter, loss-of-signal activity can be used to understand changes in the binding as they relate to the gene THRA. Furthermore, this assay endpoint can be referred to as a primary readout, because the performed assay has only produced 1 assay endpoint. To generalize the intended target to other relatable targets, this assay endpoint is annotated to the nuclear receptor intended target family, where the subfamily is non-steroidal.
(§1) Binding assays used specific radioligands (tritiated, iodinated) with non-radioactive competitive displacement ligands in agonist or antagonist protocols (as indicated) and various reference compounds and inhibitors to titrate specific binding to receptors and transporters. Most enzyme assays (CYPs, kinases, phosphatases, proteases, HDACs) used recombinant protein and specific substrates (fluorescence mostly, some colorimetric and radioactive) and inhibitors, followed by a biochemical separation of substrate and product. All assays for the biochemical HTS were initially run in duplicate at a single concentration (10 uM for CYP450 assays and 25 uM for all others). […] Each assay was run with positive and negative controls, and concurrent controls on every plate. The follow-up (secondary) screen tested active chemical-pairs in concentration series, as well as a few additional assays not tested in the primary screen, some selected negative inactives, and several cases re-run in the concentration series for confirmatory purposes.
As to `CCC(=C(c1ccc(O)cc1)c1ccc(OCCN(C)C)cc1)c1ccccc1`, the call was inactive. The same measure, in the same setting: under `c1ccc2cc3c(ccc4ccccc43)cc2c1` stands “inactive”.

The term AC50 denotes the midpoint of the concentration-response curve, whichever way the signal moves. Consider `CC(=O)NC1(c2cccc(F)c2)CCN(CC[C@@]2(c3ccc(Cl)c(Cl)c3)CN(c3ccccc3)C(=O)CO2)CC1`, for which the AC50 is 20.8 µM (active). With `CC#C[C@]1(O)CC[C@H]2[C@@H]3CCC4=CC(=O)CCC4=C3[C@@H](c3ccc(N(C)C)cc3)C[C@@]21C`, the AC50 was 29.9 µM (active) and the compound was called inactive. In the case of `CC(C)(C)c1ccc(O)c(C(C)(C)C)c1`, the call was inactive.

As for `CCN(CC)CCNc1ccc(CNC=O)c2sc3ccc(OC)cc3c(=O)c12`, the AC50 was 15.1 µM (active).

A further assay has as its target Nuclear receptor subfamily 1 group I member 2 (Homo sapiens) (UniProt O75469). Nature of the assay: NVS_NR_hPXR: NovaScreen (NVS) Nuclear Receptor Binding Assay for human Pregnane X Receptor (PXR) (AID 2283365).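 Also: a drop in FRET signal versus DMSO baseline means the compound binds.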 A digest of the protocol:
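Cell-free TR-FRET binding assay with extracted human PXR protein, read 2 h after dosing. Primary screen run in duplicate at 25 uM, actives followed in concentration series; loss of signal fitted against DMSO baseline.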
In the case of `CCC(=C(c1ccc(O)cc1)c1ccc(OCCN(C)C)cc1)c1ccccc1`, the AC50 was 1.85 µM (active) and the compound was called inactive. `CC[C@H](c1ccc(O)cc1)[C@@H](CC)c1ccc(O)cc1`: the result was inactive. With `COCC(C)OCC(C)O` (configuration not stated), the result was inactive. Regarding `CCCCCCCC(=O)O`, the call was inactive. `ClC1=C(Cl)C(Cl)(Cl)C(Cl)=C1Cl`: the AC50 is 40.8 µM (active). In the case of `c1ccc2cc3c(ccc4ccccc43)cc2c1`, the result was inactive. Take `CC[C@H](C)[C@@H](C(=O)O)n1sc2ccccc2c1=O`: the compound was called inactive. For `CC#C[C@]1(O)CC[C@H]2[C@@H]3CCC4=CC(=O)CCC4=C3[C@@H](c3ccc(N(C)C)cc3)C[C@@]21C`, the outcome was inactive.

The target of another assay is rat Androgen Receptor (AR), Ar (gene 24208) (UniProt P15207). Nature of the assay: NVS_NR_rAR: NovaScreen (NVS) Nuclear Receptor Binding Assay for rat Androgen Receptor (AR) (AID 2283366). How it is done:
NVS_NR_rAR is a biochemical, single-readout assay that uses extracted gene-proteins from Testosterone pre-treated rat prostate in a tissue-based cell-free assay. Measurements were taken 18 hours after chemical dosing in a 96-well plate.NVS_NR_rAR is one of one assay component(s) measured or calculated from the NVS_NR_rAR assay. It is designed to make measurements of radioligand binding, a form of binding reporter, as detected with scintillation counting signals by Filter-based radiodetection technology.Data from the assay component NVS_NR_rAR was analyzed into 1 assay endpoint. This assay endpoint, NVS_NR_rAR, was analyzed in the positive analysis fitting direction relative to DMSO as the negative control and baseline of activity. Using a type of binding reporter, loss-of-signal activity can be used to understand changes in the binding as they relate to the gene Ar. Furthermore, this assay endpoint can be referred to as a primary readout, because the performed assay has only produced 1 assay endpoint. To generalize the intended target to other relatable targets, this assay endpoint is annotated to the nuclear receptor intended target family, where the subfamily is steroidal.
as §1
With `CCC(=C(c1ccc(O)cc1)c1ccc(OCCN(C)C)cc1)c1ccccc1`, the half-maximal activity concentration (AC50) was 3.78 µM (active) [middle of 4 runs].

As for `CC[C@H](c1ccc(O)cc1)[C@@H](CC)c1ccc(O)cc1`, the outcome was inactive. With `Cc1oc(-c2ccccc2)nc1CCOc1ccc(C[C@H](Nc2ccccc2C(=O)c2ccccc2)C(=O)O)cc1`, the AC50 was 16.3 µM (active). With `Oc1cc2ccccc2c2ccccc12`, the AC50 is 4.75 µM (active). `NC(=O)N1C(=O)C(C(=O)c2cc(Cl)cs2)c2cc(F)c(Cl)cc21` (configuration not stated): the half-maximal activity concentration (AC50) is 6.36 µM (active). Consider `O=c1c(-c2ccc(O)cc2)coc2cc(O)ccc12`, for which the compound was classed as inactive. Take `CCCOc1sc(C(=O)N2CCC(c3cc(CN)ccc3F)CC2)c(C)c1Br`: the AC50 was 13.6 µM (active).

Another assay deals with guinea pig Sigma Receptor, Non-selective Binding, SIGMAR1 (gene 100135589) (UniProt Q60492). Put plainly: NVS_OR_gSIGMA_NonSelective: NovaScreen (NVS) Nuclear Receptor Binding Assay for guinea pig Sigma Receptor, Non-selective Binding (AID 2283367). A digest of the protocol: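 Guinea pig brain membranes, cell-free radioligand binding; read 1 h after dosing by filter-based scintillation counting. Loss of signal vs DMSO baseline taken as displacement. Primary screen single concentration 25 uM in duplicate; actives retested in concentration series.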
Chain of guinea pig Sigma Receptor, Non-selective Binding, SIGMAR1 (gene 100135589) (Q60492 whole entry, looked up): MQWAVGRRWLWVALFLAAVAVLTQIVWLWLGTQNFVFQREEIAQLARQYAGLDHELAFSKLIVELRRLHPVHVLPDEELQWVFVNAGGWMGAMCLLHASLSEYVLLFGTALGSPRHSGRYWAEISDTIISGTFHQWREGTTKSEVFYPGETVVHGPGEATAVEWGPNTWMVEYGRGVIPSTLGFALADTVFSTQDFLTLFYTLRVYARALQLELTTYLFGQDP
For `CCC(=C(c1ccc(O)cc1)c1ccc(OCCN(C)C)cc1)c1ccccc1`, the AC50 was 0.598 µM (active). In the case of `Cc1cc(C)c(O)c(C)c1`, the outcome was inactive.

In the case of `c1ccc2c(c1)ccc1ccccc12`, the result was inactive. On to `CCc1ccc(CCOc2ccc(CC3SC(=O)NC3=O)cc2)nc1` (configuration not stated), for which the call was inactive. Turning to `CCCCCCCCCCCCCC[N+](C)(C)C`, the AC50 was 0.558 µM (active).

Turning to `CCCOc1sc(C(=O)N2CCC(c3cc(CN)ccc3F)CC2)c(C)c1Br`, the AC50 is 1.27 µM (active). `CCN(CC)CCNc1ccc(CNC=O)c2sc3ccc(OC)cc3c(=O)c12`: the half-maximal activity concentration (AC50) is 12.2 µM (active). Turning to `CCC(C)(C)C1CCC(O)CC1` (configuration not stated), the compound was classed as inactive. For `NC(=O)N(O)[C@@H]1C=C[C@H](Oc2cccc(Oc3ccc(F)cc3)c2)C1`, the AC50 was 7.64 µM (active).
